Shiga toxin inh: blocks Shiga toxin action in Vero cells; 290,000 compounds, 9.2% hits; inhibition, % at 38.7 µM; Vero cells, Shiga toxin protein synthesis inhibition reporter; in the data active = inhibition mostly above about 28%, no sharp cut-off; inactive = mostly below about 43%
Cycloheximide cs: counter-screen hit for Shiga toxin inhibitors, cycloheximide; cell reporter, cycloheximide protein synthesis inhibition counterscreen; max response, %; AID 2314; 300,000 compounds, 12% hits; in the data active = max response mostly above about 13%, no sharp cut-off; inactive = mostly below about 14%; also: read at 38.3 µM for the half of the compounds with a filed dose
Pf growth 48h: P. falciparum growth inhibition at 48 hours (one generation). P. falciparum luciferase growth in erythrocytes, 48 h. Potency, µM (top dose mostly 28.7 µM), hits mostly inhibitors. 310,000 compounds, 5.9% hits
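Here the parasites carry a stable luciferase gene and grow inside erythrocytes in Albumax-based RPMI medium with compound for one erythrocytic cycle. Activity is scored as loss of luminescent signal.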
HCMV antiviral: blocks human cytomegalovirus replication; activity change, negative = inhibition, % at 57.5 µM; 410,000 compounds, 4.5% hits; HFF cells, HCMV-luciferase reporter, 72 h; active compounds read low; in the data active = activity change below about -60%; inconclusive = no clear call, values can overlap the other calls; inactive = above about -39%
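Inhibition of viral replication was scored as loss of reporter luminescence in HFFs infected with HCMV-luciferase (MOI 1 PFU/cell) for 72 h; compounds tested at 2 doses, normalized to buffer and Salinomycin controls.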
Pf growth 96h: P. falciparum growth inhibition at 96 hour, primary screen for plastid delayed-death inhibitors | P. falciparum luciferase reporter growth, 96 h | Potency, µM (titrated, usually from 28.7 µM), most hits filed as inhibitors | 320,000 compounds, 6.9% hits
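P. falciparum expressing integrated firefly luciferase, in erythrocytes at 2% hematocrit, 0.05% parasitemia, incubated with compounds 96 h at 37 C, 5% CO2. Growth inhibition read as loss of luminescence; two-generation exposure targets delayed-death apicoplast inhibitors.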
Hits are given with their value; i = inactive; ? = inconclusive; nt = no result given; [ ] = another dose, or the depositor's remark. Hits are enriched below; roughly 20% of the tested compounds scored in any of these assays. Unless noted, calls follow the shape of the dose curve; as a rule, active = well fitted inhibition curve with a large enough effect; inconclusive = small, poorly fitted or top-dose-only effect, or another doubt; inactive = no such curve, though single readings can be large or run the other way.

SMILES	Shiga toxin inh	Cycloheximide cs	Pf growth 48h	HCMV antiviral	Pf growth 96h
Cc1ccc(NC(=O)C(=O)NC2CCCCC2)cc1	i	12	nt	i	i
O=C(c1cc(F)ccc1F)C1CCCN(Cc2cccn2-c2ccccn2)C1 (stereo not drawn)	i	i	?	i	?
Cn1cc([N+](=O)[O-])c(C(=O)Nc2sc3c(c2C#N)CCC3)n1	i	i	i	-101	i
CC(O)c1nc2ccccc2n1C(C)c1ccccc1 (stereo not drawn)	i	i	i	i	i
CCc1nnc(NC(=O)/C=C/c2ccco2)s1	i	26.7	i	i	i
COc1ccccc1NC(=O)CSCc1nc2ccccc2[nH]1	i	i	?	i	12µM
COC(=O)c1cc(CNC(=O)CCCSc2ccccc2)ccc1OC	i	23	i	i	i
COc1ccc(CNC(=O)Cc2ccc(NC(=O)N3CCSc4ncccc43)cc2)cc1	nt	nt	nt	i	nt
CCCn1nnc(NC(=O)/C=C/c2ccco2)n1	i	i	i	i	i
C=CCn1cnc2c(NCc3ccccc3)ncnc21	91	50	i	i	nt
Cc1ccc(C(=O)Nc2cc3c(oc2=O)CCCC3=O)cc1	74.9	44.5	i	i	i
COC(=O)c1ccc(OC(=O)c2ccccn2)cc1	i	i	i	i	nt
CCCOc1ccc(-c2c(C(=O)N/N=C(\C)c3ccncc3)nnn2-c2nonc2N)cc1	i	i	?	i	9.3µM
COc1ccccc1C(=O)NCC(=O)NCCC(c1ccccc1)c1ccccc1	nt	nt	?	i	?
CCc1ccc(N/C(=N/c2nc(C)cc(C)n2)NC(C)=O)cc1	i	i	nt	-60	?
COc1ccccc1Cc1c(-c2ccco2)nc2c3ccccc3ccn12	nt	nt	nt	i	nt
COc1cc(N=Nc2c(O)c3ccccc3[nH]c2=O)c(OC)cc1N=Nc1ccccc1	i	i	3.3µM	nt	2.3µM
N#CC(C#N)=Cc1ccc(OC(=O)c2ccccn2)cc1	i	i	i	i	i
CCc1c(C)nc(N)nc1N1N=C1SC	i	i	nt	i	?
CCOC(=O)c1sc(=S)n(CC)c1NC(=O)c1ccccc1	i	i	i	i	i
O=[N+]([O-])c1ccccc1/C=N/NC1=NCCCCC1	43	77	i	i	i
Cc1ccc(-c2n[nH]c3c2CCC3)cc1	i	i	nt	i	i
COC(=O)C1=C(c2cccc(C#N)c2)C[C@@H]2CC[C@H]1N2C(=O)NCc1cc(C)oc1C(F)(F)F	nt	nt	12µM	-71	?
O=C(c1ccc(CS(=O)(=O)c2ccccc2)o1)N1CCOCC1	i	i	nt	i	11.7µM
Cc1ccc(S(=O)(=O)N2[C@H](CC(=O)c3ccc(F)cc3)OC[C@@H]2C(C)C)cc1	nt	nt	nt	i	nt
SMILES	Shiga toxin inh	Cycloheximide cs	Pf growth 48h	HCMV antiviral	Pf growth 96h
O=C(C[C@@H]1C[C@@H]2c3cc(NC(=O)C4CCC4)ccc3O[C@@H]2[C@@H](CO)O1)NCc1ccc(Cl)cc1	nt	nt	nt	i	nt
COc1ccc(Cn2c(C(=O)O)c(CNC3CCCCC3)c3ccc(C)cc32)cc1	nt	nt	nt	i	nt
C=C(C)CNC(=S)NN=C1c2ccccc2-c2ccccc21	i	i	i	nt	?
Cc1c(Br)cccc1NC(=O)C1(C)CCN1C(C)C (stereo not drawn)	nt	nt	nt	-80	nt
O=C(NCc1ccccc1)C1C(c2ccc3c(c2)OCO3)=Nc2ccccc2N1C(=O)c1ccco1 (stereo not drawn)	nt	nt	nt	-62	nt
O=C(Nc1cccc([N+](=O)[O-])c1)N1CCN(c2ccccc2)CC1	i	i	i	-64	i
Cc1c(C(=O)NCc2ccccc2CN2CCCC2)oc2ccc(F)cc12	nt	nt	?	i	?
COc1cc(CN/C(C)=C(\C#N)C(N)=O)cc(OC)c1OC	i	i	i	i	2.1µM
CN(C)c1ccc(S(=O)(=O)N2CCCCC2)cc1NC(=O)CCNC(=O)c1ccccc1Cl	nt	nt	nt	i	nt
CCOC(=O)C1=C(OCc2ccc(Cl)cc2)C2C=C(C)C=CC2N=C1 (stereo not drawn)	i	i	nt	i	11.7µM
Cc1ccc(C(O)C(=O)c2ccco2)cc1 (stereo not drawn)	nt	nt	i	i	i
O=C(Cc1ccc(Cl)cc1)NCCS(=O)(=O)N1CCN(c2ccccc2F)CC1	nt	nt	?	i	?
Oc1ccc(-c2[nH]ncc2-c2ccc(Cl)cc2)c(O)c1	i	i	?	i	i
O=C(O)c1ccc(CSc2nc3ccccc3c(=O)n2-c2ccccc2)cc1	i	i	i	i	?
OC(c1ccccc1)C(NCCNCc1ccccc1)c1ccccc1 (stereo not drawn)	nt	nt	nt	i	nt
Cc1c(C(=O)NCCc2ccc(S(N)(=O)=O)cc2)cccc1[N+](=O)[O-]	i	i	i	?	i
CC1CCCCC1NC(=O)CCS(=O)(=O)c1ccc2c(c1)NC(=O)CS2 (stereo not drawn)	i	i	i	i	i
COc1ccc(/C=N/NC(=O)c2nc(-c3ccccc3)n(-c3ccccc3)n2)c(O)c1	i	i	?	?	i
Cc1ccc(NC2=C(Cl)C(=O)OC2OC(C)C)cc1 (stereo not drawn)	i	i	i	i	13µM
O=C(/C=C/c1ccco1)Nc1nnc(-c2ccco2)s1	i	14.4	i	i	i
c1ccc2c(c1)C(=Nn1cnnc1)c1ccccc1-2	i	i	i	i	12µM
C=COC(=O)c1sc2nc(C)cc(C)c2c1N	i	i	i	i	i
Cc1nn(C(C)C(=O)NC2CCC(C)CC2)c(=O)c2c1sc1ccccc12 (stereo not drawn)	nt	nt	nt	i	nt
CCOC(=O)COn1c(=O)c(-c2cccs2)[n+]([O-])c2ccccc21	i	33	i	i	?
O=C(CNC(=O)c1cccs1)c1ccc(Cl)cc1	78.8	37.5	i	i	?
SMILES	Shiga toxin inh	Cycloheximide cs	Pf growth 48h	HCMV antiviral	Pf growth 96h
COc1ccc(OC)c(NC(=O)C(NS(=O)(=O)c2ccc3c(c2)CCCC(=O)N3)C(C)C)c1 (stereo not drawn)	nt	nt	nt	i	nt
CC1=CC(C)(C)N2C(=O)C3(C(C#N)=C(N)OC4=C3C(=O)CC(C)(C)C4)c3c(C)c(C)cc1c32 (stereo not drawn)	i	i	nt	i	4.1µM
CCc1nnc(NC(=O)CSc2nc3c(cc2C#N)CCC3)s1	70	32	i	i	nt
COCCOC(=O)c1c(NC(=O)CN2c3ccccc3CC2C)sc(C(N)=O)c1C (stereo not drawn)	i	i	11.7µM	i	?
COc1cc(C(C#N)N2CCC(c3ccccc3)=N2)ccc1O (stereo not drawn)	91	25	i	i	i
CCN1C(=O)CSC1=Nc1ccccc1Cl	i	i	i	i	i
CCOc1cc(CNCc2ccncc2)cc(Br)c1OCc1ccccc1F	i	i	?	-69.8	?
CCOC(=O)c1ccccc1NC(=O)c1cnn(-c2ccc(OC)cc2)c1C1CCN(C(=O)OC(C)(C)C)CC1	nt	nt	nt	i	nt
Cc1c(C)n(CC(O)CNc2ccccc2)c2ccccc12 (stereo not drawn)	i	i	?	?	?
NNC(=O)c1ccccc1OCc1ccccc1	38	17	i	?	?
Cc1ccc(CN2C(=O)C(C)Nc3ncnc(N4CCN(c5ccccn5)CC4)c32)cc1 (stereo not drawn)	nt	nt	11.7µM	i	11.7µM
CCCCNC(=O)C(CC)Sc1nnc(-c2ccc(OC)c(OC)c2)c(-c2ccc(OC)c(OC)c2)n1 (stereo not drawn)	nt	nt	nt	i	nt
CC1CCN(c2ccc3nnc(CCC(=O)NCCCOC(C)C)n3n2)CC1	i	i	i[0.00184 µM]	i	i
O=S(=O)(c1ccc(N2CCCC2c2nc3ccccc3s2)nc1)N1CCOCC1 (stereo not drawn)	i	i	10µM	i	12µM

Screening data from PubChem.
